Key:
Test in all cases: DAPPL (digital affinity profiling via proximity ligation, sequencing); 10 mM Tris-HCl pH 7.5, 50 mM NaCl, 1 mM DTT, 4% glycerol, room temperature, 30 min; GST-TFs on glutathione beads, 16-mer random dsDNA library, 0.1% formaldehyde crosslink after washing; high values mean tight binding
Conditions in all cases: protein: recombinant; tags: N-terminal GST; dsDNA, one strand shown
ELK1 = target: T1, ELK1 (Homo sapiens, UniProt P19419 1-428)
T1 sequence: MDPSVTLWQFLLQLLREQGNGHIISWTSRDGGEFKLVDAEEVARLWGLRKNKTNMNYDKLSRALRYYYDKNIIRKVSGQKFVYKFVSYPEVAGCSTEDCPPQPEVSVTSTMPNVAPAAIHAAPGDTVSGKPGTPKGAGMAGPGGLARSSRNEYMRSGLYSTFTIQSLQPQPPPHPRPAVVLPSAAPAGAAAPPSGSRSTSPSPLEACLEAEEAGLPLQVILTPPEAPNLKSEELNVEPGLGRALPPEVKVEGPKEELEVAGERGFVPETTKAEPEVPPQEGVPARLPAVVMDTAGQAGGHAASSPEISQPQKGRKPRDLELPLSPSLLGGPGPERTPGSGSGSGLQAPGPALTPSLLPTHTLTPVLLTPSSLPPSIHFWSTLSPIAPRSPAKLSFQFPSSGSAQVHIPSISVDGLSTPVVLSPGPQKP
How it was run: (§1)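 A tag-only sample was pooled with DNA-barcoded human transcription factors that had been expressed in yeast as GST fusions and captured on glutathione beads. The pools were incubated for 30 min at room temperature with 200 nmole of a random double-stranded 16-mer DNA library in Tris/NaCl/DTT/glycerol buffer, then washed, crosslinked with 0.1% formaldehyde, proximity-ligated (BsaI/T4 ligase, 1 h, 37 °C), PCR-amplified and sequenced on an Illumina NextSeq500. Binding signal is each hexamer's read frequency for a factor divided by its frequency for the tag-only sample.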

GABPA = target: T2, GABPA (Homo sapiens, UniProt Q06546 1-454)
T2 sequence: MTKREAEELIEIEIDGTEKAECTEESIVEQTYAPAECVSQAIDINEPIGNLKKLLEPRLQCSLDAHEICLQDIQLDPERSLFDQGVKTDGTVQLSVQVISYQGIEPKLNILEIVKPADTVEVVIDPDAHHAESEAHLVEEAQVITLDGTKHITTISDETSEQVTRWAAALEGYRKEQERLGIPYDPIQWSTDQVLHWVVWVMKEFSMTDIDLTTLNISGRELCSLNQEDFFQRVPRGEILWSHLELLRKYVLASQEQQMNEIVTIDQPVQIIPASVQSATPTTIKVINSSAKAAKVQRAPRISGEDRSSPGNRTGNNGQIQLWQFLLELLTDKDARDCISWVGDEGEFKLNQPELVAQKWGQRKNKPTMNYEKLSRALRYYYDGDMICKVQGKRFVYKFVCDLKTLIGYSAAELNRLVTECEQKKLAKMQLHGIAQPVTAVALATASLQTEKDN
How it was run: as §1

ERG = target: T3, ERG (Homo sapiens, UniProt P11308 1-479)
T3 sequence: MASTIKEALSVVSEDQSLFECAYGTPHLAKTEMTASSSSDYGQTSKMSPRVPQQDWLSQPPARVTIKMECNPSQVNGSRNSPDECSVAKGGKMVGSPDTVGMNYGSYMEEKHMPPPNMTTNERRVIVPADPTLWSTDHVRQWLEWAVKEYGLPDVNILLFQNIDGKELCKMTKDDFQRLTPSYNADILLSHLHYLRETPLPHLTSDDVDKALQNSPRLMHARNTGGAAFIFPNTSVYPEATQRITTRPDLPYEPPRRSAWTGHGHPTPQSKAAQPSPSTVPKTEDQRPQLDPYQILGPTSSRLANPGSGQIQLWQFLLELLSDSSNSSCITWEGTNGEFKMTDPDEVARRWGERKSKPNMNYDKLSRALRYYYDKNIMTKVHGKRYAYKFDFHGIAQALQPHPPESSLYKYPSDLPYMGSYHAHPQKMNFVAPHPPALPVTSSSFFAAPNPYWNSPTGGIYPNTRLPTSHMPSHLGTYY
How it was run: as §1

ELF1 = ELF1 (Homo sapiens, UniProt P32519 1-619)
ELF1, sequence (P32519 whole entry): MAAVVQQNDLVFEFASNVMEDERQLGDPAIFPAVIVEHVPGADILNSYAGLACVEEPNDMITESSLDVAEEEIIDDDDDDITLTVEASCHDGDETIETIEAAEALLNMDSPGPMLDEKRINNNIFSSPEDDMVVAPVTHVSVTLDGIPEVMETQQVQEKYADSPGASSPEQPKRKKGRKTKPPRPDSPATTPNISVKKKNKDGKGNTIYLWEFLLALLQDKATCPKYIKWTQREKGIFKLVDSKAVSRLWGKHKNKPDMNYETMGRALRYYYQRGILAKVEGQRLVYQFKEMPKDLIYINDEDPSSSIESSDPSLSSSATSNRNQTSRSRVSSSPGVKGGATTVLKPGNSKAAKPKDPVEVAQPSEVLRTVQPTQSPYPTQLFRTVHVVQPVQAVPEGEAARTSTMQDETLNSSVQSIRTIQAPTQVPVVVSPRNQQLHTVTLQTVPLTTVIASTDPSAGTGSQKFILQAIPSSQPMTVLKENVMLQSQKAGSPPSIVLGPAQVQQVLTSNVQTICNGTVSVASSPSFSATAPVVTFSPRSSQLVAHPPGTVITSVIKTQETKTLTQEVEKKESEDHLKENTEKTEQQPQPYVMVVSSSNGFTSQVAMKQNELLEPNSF
How it was run: as §1

EHF = target: T4, EHF (Homo sapiens, UniProt Q9NZC4 1-300)
T4 sequence: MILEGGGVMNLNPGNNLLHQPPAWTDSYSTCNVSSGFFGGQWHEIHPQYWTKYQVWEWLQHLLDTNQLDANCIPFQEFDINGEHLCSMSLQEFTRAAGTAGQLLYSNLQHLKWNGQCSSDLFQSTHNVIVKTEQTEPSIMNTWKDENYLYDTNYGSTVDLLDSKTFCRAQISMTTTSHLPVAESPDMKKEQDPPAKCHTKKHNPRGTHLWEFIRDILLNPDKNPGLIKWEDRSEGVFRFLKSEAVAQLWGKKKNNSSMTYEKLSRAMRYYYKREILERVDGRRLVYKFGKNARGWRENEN
How it was run: as §1

SPIB = SPIB (Homo sapiens, UniProt Q01892 1-262)
SPIB, sequence (Q01892 whole entry): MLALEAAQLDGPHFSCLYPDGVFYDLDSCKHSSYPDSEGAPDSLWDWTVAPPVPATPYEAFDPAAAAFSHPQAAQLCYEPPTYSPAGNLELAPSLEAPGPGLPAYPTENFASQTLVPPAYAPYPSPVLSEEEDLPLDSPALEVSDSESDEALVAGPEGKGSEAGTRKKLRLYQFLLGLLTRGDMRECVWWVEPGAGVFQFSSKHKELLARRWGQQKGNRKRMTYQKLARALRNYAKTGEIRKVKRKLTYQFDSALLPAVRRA
How it was run: as §1

FEV = target: T5, FEV (Homo sapiens, UniProt Q99581 1-238)
T5 sequence: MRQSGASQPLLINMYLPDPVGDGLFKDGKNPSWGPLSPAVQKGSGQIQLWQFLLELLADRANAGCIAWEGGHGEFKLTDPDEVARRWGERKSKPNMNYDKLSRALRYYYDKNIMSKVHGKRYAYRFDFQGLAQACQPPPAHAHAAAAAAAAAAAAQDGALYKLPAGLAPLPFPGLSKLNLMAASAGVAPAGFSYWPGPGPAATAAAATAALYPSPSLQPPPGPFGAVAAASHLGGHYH
How it was run: as §1

ETV5 = ETV5 (Homo sapiens, UniProt P41161 1-510)
ETV5, sequence (P41161 whole entry): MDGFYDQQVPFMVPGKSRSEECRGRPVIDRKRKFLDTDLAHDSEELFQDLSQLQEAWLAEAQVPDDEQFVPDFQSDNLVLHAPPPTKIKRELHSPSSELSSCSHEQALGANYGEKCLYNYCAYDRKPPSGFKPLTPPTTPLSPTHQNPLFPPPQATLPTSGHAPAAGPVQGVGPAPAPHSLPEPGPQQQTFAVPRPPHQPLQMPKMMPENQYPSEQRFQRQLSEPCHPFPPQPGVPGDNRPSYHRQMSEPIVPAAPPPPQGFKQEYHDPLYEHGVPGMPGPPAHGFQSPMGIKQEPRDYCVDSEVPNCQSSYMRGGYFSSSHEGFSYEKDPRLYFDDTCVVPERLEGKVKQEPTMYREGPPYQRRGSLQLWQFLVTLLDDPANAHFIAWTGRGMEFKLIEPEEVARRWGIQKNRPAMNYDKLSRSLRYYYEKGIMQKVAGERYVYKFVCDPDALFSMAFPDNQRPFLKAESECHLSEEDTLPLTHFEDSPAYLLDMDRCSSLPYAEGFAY
How it was run: as §1

ELF4 = ELF4 (Homo sapiens, UniProt Q99607 1-663)
ELF4, sequence (Q99607 whole entry): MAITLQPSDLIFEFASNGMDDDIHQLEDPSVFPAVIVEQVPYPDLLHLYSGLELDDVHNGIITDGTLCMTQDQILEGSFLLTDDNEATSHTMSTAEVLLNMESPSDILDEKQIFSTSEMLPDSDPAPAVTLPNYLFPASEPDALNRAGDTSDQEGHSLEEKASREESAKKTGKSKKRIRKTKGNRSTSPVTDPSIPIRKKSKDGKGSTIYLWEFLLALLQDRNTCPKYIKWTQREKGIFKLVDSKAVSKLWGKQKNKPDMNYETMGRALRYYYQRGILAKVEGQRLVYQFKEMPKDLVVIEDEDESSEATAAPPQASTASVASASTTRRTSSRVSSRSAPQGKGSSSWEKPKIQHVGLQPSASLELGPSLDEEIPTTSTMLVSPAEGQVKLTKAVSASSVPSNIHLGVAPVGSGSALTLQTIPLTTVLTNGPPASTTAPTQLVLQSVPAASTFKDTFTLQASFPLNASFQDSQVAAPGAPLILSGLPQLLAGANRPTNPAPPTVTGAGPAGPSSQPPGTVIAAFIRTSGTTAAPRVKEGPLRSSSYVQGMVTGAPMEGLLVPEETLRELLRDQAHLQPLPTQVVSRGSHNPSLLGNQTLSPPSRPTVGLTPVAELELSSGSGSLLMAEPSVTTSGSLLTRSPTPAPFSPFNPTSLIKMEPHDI
How it was run: as §1

## CGATGC
ELK1
  binding signal: 1.1 fold enrichment (6-mer frequency, TF over GST control)
GABPA
  binding signal: 1.19 fold enrichment (6-mer frequency, TF over GST control)
ERG
  binding signal: 1.08 fold enrichment (6-mer frequency, TF over GST control)
ELF1
  binding signal: 1.02 fold enrichment (6-mer frequency, TF over GST control)
EHF
  binding signal: 1.09 fold enrichment (6-mer frequency, TF over GST control)
SPIB
  binding signal: 1.06 fold enrichment (6-mer frequency, TF over GST control)
FEV
  binding signal: 1.07 fold enrichment (6-mer frequency, TF over GST control)
ETV5
  binding signal: 1.11 fold enrichment (6-mer frequency, TF over GST control)
ELF4
  binding signal: 1.19 fold enrichment (6-mer frequency, TF over GST control)
